# Results published in PubChem BioAssay AID1745853 (National Center for Advancing Translational Sciences (NCATS), 2022).
# The whole screen tested about 25,000 compounds, of which about 970 (3.9%) were called active. Not shown: some 8% with an inconclusive outcome. How the calls were made is not given here. The list comes from a sample in which actives are over-represented; it also holds similar structures and randomly drawn compounds.
# Columns and labels:
# Assay in all cases: Primary Screen for Target Class Profiling of Small Molecule Inhibitors of Methyltransferases
# [1] = target: Catechol O-methyltransferase (Homo sapiens) (UniProt P21964); conditions: purified enzyme, MTase-Glo SAH luminescence; at 40 µM; stronger effect = lower value
# Chain of Catechol O-methyltransferase (Homo sapiens) (P21964 whole entry, looked up): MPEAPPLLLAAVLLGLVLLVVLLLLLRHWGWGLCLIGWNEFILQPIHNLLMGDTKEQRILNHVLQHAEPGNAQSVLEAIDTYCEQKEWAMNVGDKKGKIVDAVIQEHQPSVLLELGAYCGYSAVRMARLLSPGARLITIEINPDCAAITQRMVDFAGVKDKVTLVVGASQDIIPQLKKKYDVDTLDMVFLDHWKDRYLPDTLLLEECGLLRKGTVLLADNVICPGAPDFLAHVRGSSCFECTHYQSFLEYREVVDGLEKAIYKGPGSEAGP
# From the text: (§1) PI: Matthew D. Hall Ph.D. and Quinlin M. Hanson Ph.D.
# (§2) National Center for Advancing Translational Sciences (NCATS)
# (§3) National Institute of Health (NIH), Rockville, MD
# (§4) Target class profiling (TCP) is a chemical biology approach amenable to investigating understudied biological targets. TCP is achieved by developing a generalizable assay platform and applying it to screen a curated set of compound libraries against representative members of a target class. Small molecule methyltransferases (SMMTase) are a subclass of methyltransferase that act on metabolites to modulate signaling pathways, metabolize xenobiotics, or balance the available methyl pool. We screened four curated libraries totaling 27,574 unique compounds against the SMMTases nicotinamide N-methyltransferase (NNMT), phenylethanolamine N-methyltransferase (PNMT), histamine N-methyltransferase (HNMT), glycine N-methyltransferase (GNMT), catechol O-methyltransferase (COMT), and guanidinoacetate N-methyltransferase (GAMT). The data generated by this TCP can be leveraged for informed tool molecule development. For example, in the associated publication we identified a chemotype of HNMT-selective inhibitors. Additionally, we identified a putative SMMTase-selective inhibitor with potential as a tool molecule for studying broader methyltransferase biology.
# (§5) High-through put screening assays were developed at the National Center for Advancing Translational Science (NCATS) for the enzymes NNMT, PNMT, HNMT, GNMT, COMT, and GAMT. Enzymatic activity was measured as a function of SAM cofactor conversion using the MTase Glo kit (Promega) for all enzymes. All assays were performed in 1536-well format with substrates and SAM concentrations at KM values. Enzyme concentration and assay timing were optimized for 10-20% SAM conversion. Initial screening of 27,574 compounds was done as single-point assays using the highest compound concentration (40 uM). […] These compounds were replated in 11-point dose response and assayed against NNMT, PNMT, HNMT, GNMT, COMT, GAMT, and a counter-assay. The IC50 and efficacy (maximal response) values were determined for each dose-response curve. These values are also accounted for in the area under the curve (AUC) values.
# (§6) PROTOCOL TABLE (as described by Inglese J, Shamu CE and Guy RK. 2007)
# (§7) SEQUENCE No. (e.g., 1, 2, 3, etc.); […] (e.g., Cells, Incubation, Reagent, etc.); VALUE; DESCRIPTION.
# (§8) 1; Reagent; 2 uL; SMMTase Enzyme (2x) in reaction buffer, columns 1- 48.
# (§9) 2; Reagent; 1 uL; SAM (4x) in reaction buffer, columns 1-48.
# (§10) 3; Controls; 23 nL; DMSO in column 4; sinefungin in DMSO (0 uM - 40 uM) in 7-point 1:2 dilution series (n = 2) in column 2.
# (§11) 4; Compounds; 23 nL; Columns 5-48.
# (§12) 5; Reagent; 1 uL; Substrate (4x) in reaction buffer, columns 2-48.
# (§13) 6; Time; 20-30 min; Incubation.
# (§14) 7; Reagent; 1 uL; MTase-Glo reagent (5X), columns 1-48.
# (§15) 8; Time; 30 min; Incubation.
# (§16) 9; Reagent; 5 uL; MTase-Glo Detection reagent, columns 1-48.
# (§17) 10; Time; 30 min; Incubation, luminescence evolution.
# (§18) 11; Detection; Luminescence; ViewLux uHTS Microplate Imager (PerkinElmer).
# (§19) NOTES (numbers refer to Sequence numbers above)
# (§20) 1, 2, 5. White Medium Binding Greiner 1536-well plates (Cat #789175-F, Greiner Bio-One, Monroe, NC); Reaction buffer: 50 mM Tris, pH 8.0, 3 mM MgCl2, 1 mM EDTA, 50 mM NaCl, 1 mM DTT, and 0.1 mg/mL BSA. Evaporation was prevented by covering assay plates with metal lids containing holes to allow gas diffusion.
# (§21) 1. Six SMMTase were profiled: HNMT, GNMT, PNMT, COMT, NNMT, GAMT
# (§22) 5. The corresponding substrate was used for each enzyme: HNMT - 5.3 uM Histamine; GNMT - >500 uM Glycine; PNMT - 16.2 uM Norephinephrine; COMT - 13.7 uM Norephinephrine; NNMT - 3.8 uM Nicotinamide; GAMT - 2.5 uM Guanidinoacetate.6, 8, 10. Room temperature
# (§23) 6. Final reaction conditions: 10 nM COMT, 5 uM SAM, 15 uM norepinephrine, 50 mM Tris, pH 8.0, 3 mM MgCl2, 1 mM EDTA, 50 mM NaCl, 1 mM DTT, and 0.1 mg/mL BSA; refer to tables 2 and S1 for specific timing.
# 8. […]
# [2] = target: Glycine N-methyltransferase (Homo sapiens) (UniProt Q14749); conditions: purified enzyme, MTase-Glo SAH luminescence; measured here: GNMT inhibition; at 40 µM; stronger effect = lower value
# Chain of Glycine N-methyltransferase (Homo sapiens) (Q14749 whole entry, looked up): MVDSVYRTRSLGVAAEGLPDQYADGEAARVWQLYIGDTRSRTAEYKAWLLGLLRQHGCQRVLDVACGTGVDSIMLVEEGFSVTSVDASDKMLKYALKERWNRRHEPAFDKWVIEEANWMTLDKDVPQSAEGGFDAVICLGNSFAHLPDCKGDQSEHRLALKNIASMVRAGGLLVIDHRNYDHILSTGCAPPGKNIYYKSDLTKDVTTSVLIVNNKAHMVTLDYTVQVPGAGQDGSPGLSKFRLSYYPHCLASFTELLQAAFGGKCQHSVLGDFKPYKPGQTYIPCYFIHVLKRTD
# From the text: as §1, §2, §3, §4, §5, §6, §7, §8, §9, §10, §11, §12, §13, §14, §15, §16, §17, §18, §19, §20, §21, §22, §23
# 8. […]
# [3] = target: Guanidinoacetate N-methyltransferase (Homo sapiens) (UniProt Q14353); conditions: purified enzyme, MTase-Glo SAH luminescence; measured here: GAMT inhibition; at 40 µM; stronger effect = lower value
# From the text: as §1, §2, §3, §4, §5, §6, §7, §8, §9, §10, §11, §12, §13, §14, §15, §16, §17, §18, §19, §20, §21, §22, §23
# 8. […]
# [4] = target: Histamine N-methyltransferase (Homo sapiens) (UniProt P50135); conditions: purified enzyme, MTase-Glo SAH luminescence; measured here: HNMT inhibition; at 40 µM; stronger effect = lower value
# Chain of Histamine N-methyltransferase (Homo sapiens) (P50135 whole entry, looked up): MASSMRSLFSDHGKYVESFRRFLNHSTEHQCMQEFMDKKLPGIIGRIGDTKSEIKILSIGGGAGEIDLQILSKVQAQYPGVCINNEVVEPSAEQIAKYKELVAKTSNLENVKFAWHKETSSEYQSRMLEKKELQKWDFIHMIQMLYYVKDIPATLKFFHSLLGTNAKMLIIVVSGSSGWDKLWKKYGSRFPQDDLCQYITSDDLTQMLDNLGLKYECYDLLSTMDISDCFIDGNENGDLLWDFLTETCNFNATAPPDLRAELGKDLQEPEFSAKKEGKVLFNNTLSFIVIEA
# From the text: as §1, §2, §3, §4, §5, §6, §7, §8, §9, §10, §11, §12, §13, §14, §15, §16, §17, §18, §19, §20, §21, §22, §23
# 8. […]
# [5] = target: Nicotinamide N-methyltransferase (Homo sapiens) (UniProt P40261); conditions: purified enzyme, MTase-Glo SAH luminescence; measured here: NNMT inhibition; at 40 µM; stronger effect = lower value
# Chain of Nicotinamide N-methyltransferase (Homo sapiens) (P40261 whole entry, looked up): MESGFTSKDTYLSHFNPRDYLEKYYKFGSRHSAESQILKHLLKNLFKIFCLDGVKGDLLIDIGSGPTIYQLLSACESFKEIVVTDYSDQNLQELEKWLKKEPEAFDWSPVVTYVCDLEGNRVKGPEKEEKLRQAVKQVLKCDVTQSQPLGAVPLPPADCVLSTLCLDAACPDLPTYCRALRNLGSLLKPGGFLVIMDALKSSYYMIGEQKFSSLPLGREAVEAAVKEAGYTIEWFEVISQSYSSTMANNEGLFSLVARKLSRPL
# From the text: as §1, §2, §3, §4, §5, §6, §7, §8, §9, §10, §11, §12, §13, §14, §15, §16, §17, §18, §19, §20, §21, §22, §23
# 8. […]
# [6] = target: Phenylethanolamine N-methyltransferase (Homo sapiens) (UniProt P11086); conditions: purified enzyme, MTase-Glo SAH luminescence; measured here: PNMT inhibition; at 40 µM; stronger effect = lower value
# Chain of Phenylethanolamine N-methyltransferase (Homo sapiens) (P11086 whole entry, looked up): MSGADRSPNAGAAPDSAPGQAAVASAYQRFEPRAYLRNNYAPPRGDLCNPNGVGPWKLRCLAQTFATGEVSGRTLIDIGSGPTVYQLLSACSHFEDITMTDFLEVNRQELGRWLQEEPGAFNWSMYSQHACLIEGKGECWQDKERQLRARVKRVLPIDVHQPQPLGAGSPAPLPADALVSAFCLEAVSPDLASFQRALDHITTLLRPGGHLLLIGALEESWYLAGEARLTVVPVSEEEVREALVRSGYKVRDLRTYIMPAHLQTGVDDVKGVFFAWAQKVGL
# From the text: as §1, §2, §3, §4, §5, §6, §7, §8, §9, §10, §11, §12, §13, §14, §15, §16, §17, §18, §19, §20, §21, §22, §23
# 8. […]
# On the % scale 0 is the no-effect control and ±100 the full control effect.
Compound,"activity change, negative = inhibition [1]","activity change, negative = inhibition [2] [%]","activity change, negative = inhibition [3] [%]","activity change, negative = inhibition [4] [%]","activity change, negative = inhibition [5] [%]","activity change, negative = inhibition [6] [%]"
CC(=O)Nc1ccc(-c2ccc3n(c2=O)C[C@H]2C[C@@H]3CN(C3CCN(C)CC3)C2)cc1,-5.08% (inactive),-3.31,-2.09,-19.5,-9.65,8.92
CN(C)c1ccc(C2c3cccn3-c3ccccc3CN2C(=O)Nc2ccccc2)cc1 (stereo not given),-1.13% (inactive),1.96,-0.001,-8,-4.78,-1.52
CO[C@H]1C[C@H](O[C@H]2CC[C@]3(CO)[C@H]4CC[C@]5(C)[C@@H](C6=CC(=O)OC6)CC[C@]5(O)[C@@H]4CC[C@]3(O)C2)O[C@H](C)[C@H]1O,-8.57% (inactive),-6.2,-5.89,-0.519,-17.6,-14.3
C#C[C@]1(O)CC[C@H]2[C@@H]3CC[C@H]4Cc5nc6nc7ccccc7n6cc5C[C@]4(C)[C@H]3CC[C@@]21C,-23.3% (active),-13.8,-29.6,-17.3,-52.4,-33.3
CCC1c2cccn2-c2ccccc2CN1C(=O)Nc1cccc(C)c1C (stereo not given),2.68% (inactive),-0.789,3.87,-2.49,-4.56,2.16
C[C@H]1O[C@@H](O[C@H]2CC[C@]3(CO)C4CC[C@]5(C)[C@@H](C6=CC(=O)OC6)CC[C@]5(O)[C@@H]4CC[C@H]3C2)[C@H](O)[C@H](O)[C@@H]1O[C@@H]1O[C@H](CO)[C@@H](O)[C@H](O)[C@H]1O (stereo not given in full),-91.7% (active),-5.56,-4.58,-5.35,-16,0.37
COC1CC(O[C@H]2CC[C@@]3(C)C(CCC4C3CC[C@]3(C)[C@@H](C5=CC(=O)OC5)CC[C@]43O)C2)OC(C)C1O (stereo not given in full),-9.86% (inactive),-6.87,-29.4,1.18,-27.7,-12.7
CCc1ccccc1NC(=O)N1Cc2ccccc2-n2cccc2C1c1ccccc1Cl (stereo not given),-0.522% (inactive),4.4,3.52,-2.61,1.65,1.03
NCC(O)c1ccc(O)cc1 (stereo not given),3.68% (active),-1.52,3.17,-74.4,-9.18,11.4
CCc1ccc(C2c3cccn3-c3ccccc3CN2C(=O)Nc2cc(C)cc(C)c2)cc1 (stereo not given),5.19% (inactive),9.8,0.9,2.8,4.04,7.84
COC(=O)c1ccccc1NC(=O)N1Cc2ccccc2-n2cccc2C1c1ccccc1Cl (stereo not given),3.56% (inactive),11.4,3.31,5.36,0.178,5.41
COCC1CN(Cc2ccsc2)CC12CCNCC2 (stereo not given),-8.14% (inactive),-4.38,-6.87,-9.72,-11.7,-11.5
COc1cccc(CC(=O)N2CCCCCC2CN2CCCC2)c1 (stereo not given),3.61% (inactive),-1.59,-5.27,-5.48,-4.35,0.866
CN(C)c1ccc(C2c3cccn3-c3ccccc3CN2C(=O)NCc2ccccc2)cc1 (stereo not given),0.57% (inactive),0.802,6.24,-5.35,-6.61,-0.417
COc1cccc([C@H]2CN(c3cc(C)nc(N)n3)[C@@H]3C4CCN(CC4)[C@H]23)c1,-2.54% (inactive),-5.12,-8.6,-24.3,-8.14,-9.36
